Assay results reported in the supplement of paper PMC3545927.
Some of the results follow. No count for the full screen is at hand.

B1: HC2179 (peptide)
chain: CAEPVTSTWVAGNASASA
B2: FS-1856 (peptide)
chain: CARKKRGYRDAGNASASA
B3: FS-1284 (peptide)
chain: CASSNRLARFAGNASASA
B4: FS-2962 (peptide)
chain: CARKKREIRSAGNASASA
B5: FS-373 (peptide)
chain: CARFARYYRDAGNASASA
B6: FS-2690 (peptide)
chain: CARKKKGKADAGNASASA
B7: HC514 (peptide)
chain: CASSIASWAIAGNASASA
B8: HC14 (peptide)
chain: CAMEECSQHLAGNASASA
B9: FS-2963 (peptide)
chain: CARKKREITEAGNASASA
B10: FS-1419 (peptide)
chain: CASSNRSYRDAGNASASA
B11: FS-1082 (peptide)
chain: CASMGREIRSAGNASASA
B12: HC2068 (peptide)
chain: CAVVCCSMWYAGNASASA
B13: HC1515 (peptide)
chain: CACGNTLTCYAGNASASA
B14: HC733 (peptide)
chain: CARGDSRGSLAGNASASA
B15: FS-3097 (peptide)
chain: CARSSRSNGRAGNASASA
B16: FS-431 (peptide)
chain: CAGRCREKRRAGNASASA
B17: FS-2092 (peptide)
chain: CARSSRDSSAAGNASASA
B18: HC1517 (peptide)
chain: CALTCYIKARAGNASASA
B19: FS-1141 (peptide)
chain: CAMWHREKRRAGNASASA
B20: FS-377 (peptide)
chain: CARSSREKRRAGNASASA
B21: FS-714 (peptide)
chain: CARSSRHPRRAGNASASA
B22: NG3 (peptide)
chain: CAPQGDAAQKAGNASASA
B23: HC238 (peptide)
chain: CAVRVLEDGVAGNASASA
B24: HC211 (peptide)
chain: CARGSRPSWGAGNASASA
B25: FS-2018 (peptide)
chain: CARGKRSLDGAGNASASA
B26: FS-2086 (peptide)
chain: CARSFRSGDGAGNASASA
B27: FS-2671 (peptide)
chain: CARGKRHLQGAGNASASA
B28: HC2382 (peptide)
chain: CAEVPCHQPSAGNASASA
B29: HC810 (peptide)
chain: CAFLADGGCSAGNASASA
B30: HC111 (peptide)
chain: CAVVCCKMSYAGNASASA
B31: FS-1581 (peptide)
chain: CAYKSRTKRSAGNASASA
B32: FS-533 (peptide)
chain: CAGRSRPDRSAGNASASA
B33: FS-1593 (peptide)
chain: CAHRGVTKRSAGNASASA
B34: FS-1332 (peptide)
chain: CAGRSRTKRSAGNASASA
B35: HC1443 (peptide)
chain: CAFCVQPEKGAGNASASA
B36: HC2038 (peptide)
chain: CAVVTCSMSYAGNASASA
B37: HC2541 (peptide)
chain: CASTPCSNHLAGNASASA
B38: FS-746 (peptide)
chain: CAAKHRTKRSAGNASASA
B39: FS-1165 (peptide)
chain: CASHQRTKRSAGNASASA
B40: FS-1533 (peptide)
chain: CAHRGPARRSAGNASASA
B41: FS-675 (peptide)
chain: CAKKQETKRSAGNASASA
B42: HC2421 (peptide)
chain: CAEVPCHRPNAGNASASA
B43: HC100 (peptide)
chain: CAVVCPSMSYAGNASASA
B44: FS-993 (peptide)
chain: CAEQWRSRRSAGNASASA
B45: FS-1453 (peptide)
chain: CAEQIRQDRSAGNASASA
B46: FS-1629 (peptide)
chain: CAHAWRSRRSAGNASASA

Biological target: furin, P09958
Sequence (P09958 whole entry): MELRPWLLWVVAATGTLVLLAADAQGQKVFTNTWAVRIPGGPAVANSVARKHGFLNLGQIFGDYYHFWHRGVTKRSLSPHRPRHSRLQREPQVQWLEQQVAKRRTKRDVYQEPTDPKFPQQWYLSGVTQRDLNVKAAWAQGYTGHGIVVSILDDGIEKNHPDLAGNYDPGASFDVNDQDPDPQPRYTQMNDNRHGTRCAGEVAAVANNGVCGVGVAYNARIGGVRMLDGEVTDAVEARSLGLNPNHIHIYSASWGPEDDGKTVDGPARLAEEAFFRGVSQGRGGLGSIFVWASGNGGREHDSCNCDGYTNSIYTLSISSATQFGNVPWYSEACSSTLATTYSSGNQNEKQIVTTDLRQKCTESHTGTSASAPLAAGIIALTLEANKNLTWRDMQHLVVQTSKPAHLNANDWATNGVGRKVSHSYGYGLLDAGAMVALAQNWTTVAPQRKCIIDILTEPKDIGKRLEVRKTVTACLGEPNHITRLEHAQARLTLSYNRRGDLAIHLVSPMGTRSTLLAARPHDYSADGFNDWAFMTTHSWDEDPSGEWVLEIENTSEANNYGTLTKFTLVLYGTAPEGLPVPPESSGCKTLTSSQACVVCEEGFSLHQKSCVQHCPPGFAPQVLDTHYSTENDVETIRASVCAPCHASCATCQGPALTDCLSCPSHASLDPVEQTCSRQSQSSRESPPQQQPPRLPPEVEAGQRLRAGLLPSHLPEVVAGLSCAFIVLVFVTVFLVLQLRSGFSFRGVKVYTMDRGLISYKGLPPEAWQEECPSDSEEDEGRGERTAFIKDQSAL
Test: furin cleavage Z-score vs untreated control; higher = more cleavage, active = 3.5 or more, inactive = 1 or less, 8 variable residues between constant flanks
Outline: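 Cleavage by purified furin was measured on 8-mer peptides fused to a cDNA oligonucleotide and held on magnetic beads by their N-terminus. Reactions (0.01 ml, 1:10 enzyme:substrate) ran 7.5, 15 or 30 min in 50 mM HEPES pH 7.5 with CaCl2 and NaCl. Released DNA was adapter-tagged by PCR and sequenced, with read counts giving abundance. Log counts versus furin-free reactions were lowess-adjusted and scaled by median absolute deviation to give the cleavage Z-score.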

| Sequence | furin cleavage Z-score (7.5 min) | furin cleavage Z-score (15 min) | furin cleavage Z-score (30 min) |
| --- | --- | --- | --- |
| B1 | 1.29 | -0.789 (inactive) | 0.354 (inactive) |
| B2 | 10.5 (active) | 11.2 (active) | 8.83 (active) |
| B3 | 3.54 (active) | 4.58 (active) | 6.02 (active) |
| B4 | 14.3 (active) | 12.6 (active) | 10.5 (active) |
| B5 | 4.68 (active) | 4.65 (active) | 5.39 (active) |
| B6 | 0.358 (inactive) | -1.8 (inactive) | -1.17 (inactive) |
| B7 | 0.395 (inactive) | 0.651 (inactive) | 2.3 |
| B8 | 1.42 | 0.653 (inactive) | 1.44 |
| B9 | 11.3 (active) | 12.7 (active) | 9.25 (active) |
| B10 | 2.48 | 3.58 (active) | 4.08 (active) |
| B11 | 4.08 (active) | 3.82 (active) | 3.6 (active) |
| B12 | 1.14 | -0.944 (inactive) | 0.031 (inactive) |
| B13 | -0.25 (inactive) | -2.28 (inactive) | -1.28 (inactive) |
| B14 | -0.929 (inactive) | -0.316 (inactive) | -0.341 (inactive) |
| B15 | -1.39 (inactive) | -0.51 (inactive) | -1.39 (inactive) |
| B16 | 6.37 (active) | 7.82 (active) | 6.78 (active) |
| B17 | -0.528 (inactive) | -0.415 (inactive) | -0.31 (inactive) |
| B18 | -0.101 (inactive) | 0.266 (inactive) | 1.28 |
| B19 | 5.25 (active) | 5.23 (active) | 5.34 (active) |
| B20 | 6.18 (active) | 7.1 (active) | 5.14 (active) |
| B21 | 5.43 (active) | 9.72 (active) | 6.86 (active) |
| B22 | -0.23 (inactive) | -2.31 (inactive) | 0.729 (inactive) |
| B23 | -0.328 (inactive) | -0.295 (inactive) | 0.54 (inactive) |

| Sequence | furin cleavage Z-score (7.5 min) | furin cleavage Z-score (15 min) | furin cleavage Z-score (30 min) |
| --- | --- | --- | --- |
| B24 | -1.28 (inactive) | -0.0322 (inactive) | -1.24 (inactive) |
| B25 | 10.4 (active) | 10.4 (active) | 8.84 (active) |
| B26 | 0.521 (inactive) | -1.18 (inactive) | 0.00797 (inactive) |
| B27 | 8.58 (active) | 8.16 (active) | 8.59 (active) |
| B28 | 0.495 (inactive) | -0.572 (inactive) | 1.13 |
| B29 | -0.0827 (inactive) | -0.994 (inactive) | -0.4 (inactive) |
| B30 | 2.65 | 1.75 | 0.575 (inactive) |
| B31 | 12.8 (active) | 13.7 (active) | 8.1 (active) |
| B32 | 5.97 (active) | 7.05 (active) | 7.1 (active) |
| B33 | 6.75 (active) | 7.15 (active) | 6.87 (active) |
| B34 | 10.4 (active) | 9.78 (active) | 7.49 (active) |
| B35 | -1.06 (inactive) | -0.187 (inactive) | 0.825 (inactive) |
| B36 | 0.204 (inactive) | -0.0386 (inactive) | -0.133 (inactive) |
| B37 | 0.901 (inactive) | 1.16 | 0.705 (inactive) |
| B38 | 14.6 (active) | 14.7 (active) | 10.8 (active) |
| B39 | 8.79 (active) | 9.17 (active) | 6.69 (active) |
| B40 | 2.51 | 2.95 | 4.27 (active) |
| B41 | -0.996 (inactive) | 0.0553 (inactive) | 0.952 (inactive) |
| B42 | -0.123 (inactive) | 0.813 (inactive) | 1.61 |
| B43 | -0.389 (inactive) | 0.782 (inactive) | 1.57 |
| B44 | 10.6 (active) | 9.84 (active) | 7.38 (active) |
| B45 | -0.0806 (inactive) | 0.259 (inactive) | 0.047 (inactive) |
| B46 | 10.5 (active) | 8.73 (active) | 8.99 (active) |
